Source: PubChem BioAssay AID1159580 (chemical genetic matrix, 2015)
The whole screen tested about 5,500 compounds, of which about 2,000 (36%) were called active. Roughly 18% stayed inconclusive and do not appear here. Cut-off read from the data, not from the text of the source: active = normalized growth mostly below about 0.91 (no sharp cut-off); inconclusive = no clear call, values can overlap the other calls; inactive = mostly above about 0.92. The list shows a part of the results.

Experiment: chemical genetic growth profiling, strain panel (AID 1159580);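 note: tested at 20 µM; growth read once vehicle control cultures reached saturation at 30 °C; 1 = growth at the plate median or of vehicle wells; lower values mean less growth of the strain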
Conditions: growth OD

Measured: normalized growth

CC1(C)O[C@H]2[C@H](O)C[C@](O)(C(N)=O)C[C@H]2O1
inactive: S. cerevisiae deletion strains, locus YJR075W, strain HOC1, hits give low values 1.03 | S. cerevisiae deletion strains, locus YKL009W, strain mrt4, hits give low values 1.04 | S. cerevisiae deletion strains, locus YKL068W, hits give low values 1.01 | S. cerevisiae deletion strains, locus YKL085W, strain MDH1 (second series), hits give low values 1.03 | S. cerevisiae deletion strains, locus YKL085W, strain MDH1, hits give low values 1.03 | S. cerevisiae deletion strains, locus YKL160W, strain elf1, hits give low values 1 | S. cerevisiae deletion strains, locus YKL190W, strain CNB1, hits give low values 1.02 | S. cerevisiae deletion strains, locus YKR001C, strain vps1, hits give low values 1.06 | S. cerevisiae deletion strains, locus YKR026C, strain gcn3, hits give low values 1.01 | S. cerevisiae deletion strains, locus YKR091W, strain srl3, hits give low values 1.02 | S. cerevisiae deletion strains, locus YLL001W, strain dnm1, hits give low values 0.999 | S. cerevisiae deletion strains, locus YLL026W, hits give low values 1.01 | S. cerevisiae deletion strains, locus YLL041C, strain sdh2, hits give low values 1.02 | S. cerevisiae deletion strains, locus YLR027C, strain aat2, hits give low values 1.03 | S. cerevisiae deletion strains, locus YLR039C, strain RIC1, hits give low values 1.25 | S. cerevisiae deletion strains, locus YLR058C, strain SHM2, hits give low values 1.04 | S. cerevisiae deletion strains, locus YLR102C, strain apc9, hits give low values 1.01 | S. cerevisiae deletion strains, locus YLR113W, strain HOG1, hits give low values 1.02 | S. cerevisiae deletion strains, locus YLR221C, strain rsa3, hits give low values 1.02 | S. cerevisiae deletion strains, locus YLR258W, strain gsy2, hits give low values 1.01 | S. cerevisiae deletion strains, locus YLR262C, strain YPT6 (second series), hits give low values 1.08 | S. cerevisiae deletion strains, locus YLR268W, strain sec22, hits give low values 1.05 | S. cerevisiae deletion strains, locus YLR320W, strain mms22, hits give low values 1.03 | S. cerevisiae deletion strains, locus YLR330W, strain CHS5, hits give low values 1.02 | S. cerevisiae deletion strains, locus YLR342W, strain FKS1 (second series), hits give low values 1.03 | S. cerevisiae deletion strains, locus YLR342W, strain FKS1, hits give low values 1.01 | S. cerevisiae deletion strains, locus YLR357W, strain rsc2, hits give low values 1.01 | S. cerevisiae deletion strains, locus YLR370C, strain arc18, hits give low values 1.02 | S. cerevisiae deletion strains, locus YLR371W, strain rom2, hits give low values 1.05 | S. cerevisiae deletion strains, locus YLR384C, strain iki3, hits give low values 1.02 | S. cerevisiae deletion strains, locus YLR418C, strain cdc73, hits give low values 1.09 | S. cerevisiae deletion strains, locus YML016C, strain PPZ1, hits give low values 1.03 | S. cerevisiae deletion strains, locus YML032C, strain rad52, hits give low values 1.03 | S. cerevisiae deletion strains, locus YML120C, strain ndi1, hits give low values 1.01 | S. cerevisiae deletion strains, locus YML124C, strain tub3, hits give low values 1.02 | S. cerevisiae deletion strains, locus YMR058W, strain fet3, hits give low values 1.02 | S. cerevisiae deletion strains, locus YMR078C, strain ctf18, hits give low values 1.03 | S. cerevisiae deletion strains, locus YMR125W, strain sto1, hits give low values 1 | S. cerevisiae deletion strains, locus YMR129W, hits give low values 1.01 | S. cerevisiae deletion strains, locus YMR205C, strain PFK2, hits give low values 1.02 | S. cerevisiae deletion strains, locus YMR223W, strain ubp8, hits give low values 1.05 | S. cerevisiae deletion strains, locus YMR231W, strain pep5, hits give low values 1.01 | S. cerevisiae deletion strains, locus YMR307W, strain GAS1, hits give low values 1.27 | S. cerevisiae deletion strains, locus YNL067W, strain RPL9B, hits give low values 1.01 | S. cerevisiae deletion strains, locus YNL071W, strain lat1, hits give low values 1.03 | S. cerevisiae deletion strains, locus YNL153C, strain GIM3, hits give low values 1.05 | S. cerevisiae deletion strains, locus YNL183C, strain NPR1, hits give low values 0.945 | S. cerevisiae deletion strains, locus YNL209W, strain ssb2, hits give low values 1.02 | S. cerevisiae deletion strains, locus YNL233W, strain BNI4, hits give low values 1.07 | S. cerevisiae deletion strains, locus YNL248C, strain rpa49, hits give low values 1.01 | S. cerevisiae deletion strains, locus YNL250W, strain rad50, hits give low values 1.06 | S. cerevisiae deletion strains, locus YNL271C, strain bni1, hits give low values 1.04 | S. cerevisiae deletion strains, locus YNL298W, strain CLA4, hits give low values 1.02 | S. cerevisiae deletion strains, locus YNL307C, strain MCK1, hits give low values 1.03 | S. cerevisiae deletion strains, locus YNL322C, strain KRE1 (second series), hits give low values 1.01 | S. cerevisiae deletion strains, locus YNL322C, strain KRE1, hits give low values 1.02 | S. cerevisiae deletion strains, locus YNR049C, strain mso1, hits give low values 1.02 | S. cerevisiae deletion strains, locus YNR052C, strain pop2, hits give low values 1.03 | S. cerevisiae deletion strains, locus YOL012C, strain htz1 0.602 | S. cerevisiae deletion strains, locus YOL147C, strain pex11, hits give low values 1.01 | S. cerevisiae deletion strains, locus YOR001W, strain rrp6, hits give low values 1.04 | S. cerevisiae deletion strains, locus YOR061W, strain CKA2, hits give low values 1.03 | S. cerevisiae deletion strains, locus YOR069W, strain VPS5, hits give low values 1.02 | S. cerevisiae deletion strains, locus YOR070C, strain gyp1, hits give low values 1.01 | S. cerevisiae deletion strains, locus YOR080W, strain dia2, hits give low values 1.01 | S. cerevisiae deletion strains, locus YOR083W, strain WHI5, hits give low values 1.02 | S. cerevisiae deletion strains, locus YOR106W, strain vam3, hits give low values 1.01 | S. cerevisiae deletion strains, locus YOR136W, strain idh2, hits give low values 1.04 | S. cerevisiae deletion strains, locus YOR144C, strain elg1, hits give low values 1.01 | S. cerevisiae deletion strains, locus YOR184W, strain ser1, hits give low values 1.06 | S. cerevisiae deletion strains, locus YOR231W, strain MKK1, hits give low values 0.989 | S. cerevisiae deletion strains, locus YOR265W, strain rbl2, hits give low values 1.01 | S. cerevisiae deletion strains, locus YOR270C, strain vph1, hits give low values 1.06 | S. cerevisiae deletion strains, locus YOR290C, strain snf2, hits give low values 1.03 | S. cerevisiae deletion strains, locus YOR316C, strain cot1, hits give low values 1.02 | S. cerevisiae deletion strains, locus YPL051W, strain arl3, hits give low values 0.997 | S. cerevisiae deletion strains, locus YPL055C, strain LGE1, hits give low values 1.09 | S. cerevisiae deletion strains, locus YPL078C, strain atp4, hits give low values 1.01 | S. cerevisiae deletion strains, locus YPL106C, strain sse1, hits give low values 0.996 | S. cerevisiae deletion strains, locus YPL240C, strain hsp82, hits give low values 1.01 | S. cerevisiae deletion strains, locus YPL241C, strain CIN2, hits give low values 1.02 | S. cerevisiae deletion strains, locus YPL256C, strain CLN2, hits give low values 0.995 | S. cerevisiae deletion strains, locus YPR119W, strain clb2, hits give low values 1.03 | S. cerevisiae deletion strains, locus YPR141C, strain kar3, hits give low values 1.03 | S. cerevisiae deletion strains, locus YPR163C, strain tif3, hits give low values 1.04 | S. cerevisiae deletion strains, locus YPR167C, strain met16, hits give low values 1.04 | S. cerevisiae deletion strains, strain wtn01, hits give low values 1.03 | S. cerevisiae strains, strain wild type, hits give low values 1.06
